Experimental data: PubChem BioAssay (NCATS)
Results filed as inconclusive are left out. The source made the active and inactive calls. Unless noted, the call rests on the fitted dose curve; in most records, active means well fitted curve in the direction sought with a large enough effect; inconclusive means small, poorly fitted or top-dose-only effect, or another doubt; inactive means no such curve, though single readings can be large; an effect the other way counts as inactive or inconclusive.

What was measured:
[1] = biological target: Lysosomal acid glucosylceramidase (Homo sapiens) (UniProt P04062); assay: Glucocerebrosidase-p2 (AID 348; in the data active means potency below about 10 µM; further: potency means the concentration at half of the fitted maximal effect); details: purified GBA, blue fluorogenic substrate, 40 min
Outline: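 Compounds titrated from 0.6 nM upwards against 0.2 nM enzyme in pH 5.9 citric acid/KH2PO4, taurocholate, tween-20; blue fluorogenic substrate 80 uM, 40 min room temperature, stopped and read Ex 365/Em 440 for AC50.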

[2] = AP1 Signaling Pathway (AID 357; active means well fitted curve in either direction with a large enough effect, not every such curve was filed as active;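 further: ME-180 reporter cells stimulated with EGF at its EC50 level; on the % scale 0 is the no-effect control and ±100 the full control effect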); details: ME-180 AP-1-bla reporter, EGF-induced, beta-lactamase ratio, 5 h; at 7.69 µM (top of the series) unless noted
Outline: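 Cells are seeded overnight, exposed to compound titrations and an EC50 level of EGF for 5 hours at 37 °C, then loaded with CCF4 dye for 2.5 hours. Beta-lactamase activity under the AP-1 element is read as a blue/green ratio.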

[3] = biological target: Cytochrome P450 1A2 (Homo sapiens) (UniProt P05177); assay: p450-cyp1a2 (AID 410; calls by dose curve; further: potency means the concentration at half of the fitted maximal effect;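 on activity change, negative = inhibition: -100% = full effect of reference inhibitor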); details: recombinant CYP1A2, luciferin-ME demethylation, luminescence; series mostly up to 57 µM
Outline: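 Inhibition was calculated relative to 57 uM furafylline (full inhibition). The reaction used human CYP1A2 at 20nM with Luciferin-ME at its Km, 100uM, driven by an NADPH-regenerating system for 60 min at room temperature.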

[4] = NFAT Signaling Pathway (AID 444; active means well fitted curve in either direction with a large enough effect, not every such curve was filed as active;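 further: carbachol stimulus at about its EC50 of 1 µM final; on the % scale 0 is the no-effect control and ±100 the full control effect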); details: Jurkat NFAT-bla M1, carbachol, beta-lactamase ratio, 5 h; at 7.69 µM (top of the series) unless noted
Outline: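 Jurkat cells with NFAT-driven β-lactamase reporter and co-expressed M1 receptor, stimulated with carbachol (final 1 uM, ~EC50), compound titration, 5 h at 37 °C. CCF4 loaded 1 h at RT; 460/530 nm ratio gave %activity and AC50.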

[5] = Stat Signaling Pathway (AID 446; active means well fitted curve in either direction with a large enough effect, not every such curve was filed as active;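 further: ME-180 cervical cancer cells given 40 pM IL-6 alongside compound; SIE-controlled beta-lactamase reporter measured as 460/530 nm FRET emission ratio; on the % scale 0 is the no-effect control and ±100 the full control effect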); details: ME-180 SIE beta-lactamase reporter, IL-6 stimulated, 5 h; at 7.69 µM (top of the series) unless noted
Outline: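 ME-180 SIE-bla cells; overnight plating; cpd + IL-6 40 pM, 5 h, 37 C; LiveBLAzer 2.5 h RT; 460/530 nm emission ratio. Normalized to 300 pM IL-6 and 125 nM JAK inhibitor controls.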

[6] = biological target: Glucocorticoid receptor (Homo sapiens) (UniProt P04150); assay: GR-GFP Redistribution (AID 450;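 active means compounds whose dose series gives a full or clear partial fitted curve of increased nuclear translocation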; further: potency means the concentration at half of the fitted maximal effect); details: U2OS GR-GFP nuclear translocation, laser cytometry, 2 h
[7] = biological target: Glucocorticoid receptor (Homo sapiens) (UniProt P04150); assay: GR-EFC Redistribution (AID 451; calls by dose curve; further: potency means the concentration at half of the fitted maximal effect); details: CHO-K1 GR-EFC translocation, beta-gal luminescence, 2 h
Outline: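 CHO-K1 cells expressing nuclear EA and GR-ED fragments of b-gal; compounds titrated up to 46 uM final, 2 h at 37 C. GR nuclear translocation read as complemented b-gal luminescence after 1 h RT detection.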

[8] = biological target: Mitogen-activated protein kinase 10 (Mus musculus) (UniProt Q61831); assay: JNK3 AlphaScreen Assay (AID 530; active means well fitted curve in either direction with a large enough effect, not every such curve was filed as active;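 further: kinase came from lysate of stimulated human HepG2 cells; signal reports phosphorylation of biotinylated GST-cJun 1-79 at Ser73 with 10 µM ATP; on the % scale 0 is the no-effect control and ±100 the full control effect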); details: JNK3 lysate, c-Jun phosphorylation; series mostly up to 57.1 µM
Outline: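 qHTS format: compounds tested as titrations against IL-1beta/TNF-alpha-activated HepG2 lysate JNK3 with biotin-GST-cJun substrate and 10 uM ATP at room temperature. Loss of anti-phospho-cJun AlphaScreen signal indicates inhibition.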

[9] = biological target: 3',5'-cyclic-AMP phosphodiesterase 4B (Homo sapiens) (UniProt Q07343); assay: qHTS Assay for Inhibitors of PDE-IV (AID 607; active means well fitted activation curve with a large enough effect in the main read-out, with a control signal flat, not every such curve was filed as active; further: % of control where 0% means no effect); details: HEK293 ACTOne CNG channel cells, membrane potential fluorescence; series mostly up to 22.9 µM
Outline: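 ACTOne HEK293 cells carry a modified cAMP-gated CNG channel and express endogenous PDE4; plated 1000 cells/well, compounds up to 22.9 uM final. Membrane-potential dye fluorescence (ex 535/em 590) was read; parental cells received 10 uM forskolin + 100 uM RO 20-1724.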

[10] = qHTS Assay for Lipid Storage Modulators (AID 1519; calls by dose curve); details: Drosophila S3 cells, BODIPY lipid droplet/cell ratio, laser cytometry, cells loaded with oleic acid; for activity change, negative = inhibition: at 57.5 µM (top of the series)
Outline: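 Cells seeded at 5,000 per well were treated with compounds over a concentration series and loaded with oleic acid (400 uM, as added). Lipid droplet fluorescence (488 nm excitation, 500-530 nm channel) was read by laser-scanning cytometry and normalized to 20 uM Triacsin C.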

[11] = biological target: Dual specificity protein kinase CLK4 (Homo sapiens) (UniProt Q9HAZ1); assay: qHTS Assay for Inhibitors of CDC-like Kinase 4 (Kinase-Glo Assay) (AID 1770); details: recombinant Clk4, Kinase-Glo ATP depletion luminescence; series mostly up to 66.7 µM; further: on the % scale 0 is the no-effect control and ±100 the full control effect; nearly all actives have a fitted effect of over 65% in size
Outline: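 Clk4 25 nM, RS peptide 100 uM, ATP 1 uM, pH 7.5 Tris, 10 mM MgCl2, 2.5 mM DTT; 4.5 h RT; ATP depletion read by Kinase-Glo luminescence.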

[12] = biological target: Dual specificity protein kinase CLK4 (Homo sapiens) (UniProt Q9HAZ1); assay: qHTS Assay for Inhibitors of CDC-like Kinase 4 (ADP-Glo Assay) (AID 1771); details: recombinant CLK4, ADP-Glo luminescence; series mostly up to 80 µM; further: nearly all actives have a fitted effect of over 70% in size; further: potency means the concentration at half of the fitted maximal effect
Outline: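 Kinase reaction: Clk4 at 25 nM, RS repeat peptide substrate at 100 uM, ATP at 1 uM, 1 hr, room temperature. Product ADP detected as luciferase signal via ADP-Glo.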

[13] = biological target: Dual specificity protein kinase CLK4 (Homo sapiens) (UniProt Q9HAZ1); assay: qHTS Assay for Inhibitors of CDC-like Kinase 4 (ADP-FP Assay) (AID 1795); details: Transcreener ADP fluorescence polarization; series mostly up to 50 µM;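 further: recombinant human CLK4 phosphorylating RS repeat peptide at 1 µM ATP; on the % scale 0 is the no-effect control and ±100 the full control effect; nearly all actives have a fitted effect of over 60% in size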
Outline: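 Kinase activity was followed as ADP output, converted from fluorescence polarization with a calibration curve. Reactions ran one hour at low ATP (1 uM) with RS peptide substrate.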

[14] = biological target: Ubiquitin carboxyl-terminal hydrolase 1 (Homo sapiens) (UniProt O94782); assay: Inhibitors of USP1/UAF1: Pilot qHTS (AID 504865); details: purified USP1/UAF1, Ub-rhodamine cleavage fluorescence; series mostly up to 54.9 µM; further: nearly all actives have a fitted effect of over 35% in size; further: potency means the concentration at half of the fitted maximal effect
Outline: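 Enzyme-free wells gave the negative control, while test wells held 1nM USP1/UAF1 preincubated with compound for 15 min at room temperature. Ub-Rho at 150nM final started the reaction, and fluorescence at 480/540 nm was recorded kinetically.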

[15] = Primary qHTS for small molecule stabilizers of the endoplasmic reticulum resident proteome: Secreted ER Calcium Modulated Protein (SERCaMP) assay (AID 1508630); details: SH-SY5Y GLuc-SERCaMP (Gaussia luciferase released on ER calcium loss) secretion, thapsigargin, luminescence; series mostly up to 38.4 µM; further: on the % scale 0 is the no-effect control and ±100 the full control effect
Outline: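 GLuc-SERCaMP-expressing SH-SY5Y cells, pretreated 16 h with compound, are challenged with thapsigargin to empty ER calcium stores; after 4 h, coelenterazine is added directly to the medium and luminescence is imaged.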

[16] = biological target: Cytochrome P450 3A4 (Homo sapiens) (UniProt P08684); assay: qHTS Assay for Activators of Cytochrome P450 3A4 (AID 885); details: recombinant CYP3A4, Luciferin-PPXE luminescence, 60 min; series mostly up to 57.1 µM; further: nearly all actives have a fitted effect of over 65% in size; further: potency means the concentration at half of the fitted maximal effect
Outline: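 20nM CYP3A4 + 25uM Luciferin-PPXE (=KM), 200mM KPO4; cpd 10 min RT; NADPH regen, 60 min RT; stop w/ detection buffer, 20 min; luminescence. Normalized to 57 uM ketoconazole.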

[17] = biological target: Rap guanine nucleotide exchange factor 4 (Homo sapiens) (UniProt Q8WZA2); assay: Confirmatory qHTS for antagonist of cAMP-regulated guanine nucleotide exchange factor 4 (EPAC2) (AID 1645885); details: EPAC2 Rap1B-BODIPY-GDP exchange fluorescence, biochemical; series mostly up to 114 µM; further: nearly all actives have a fitted effect of over 25% in size; further: potency means the concentration at half of the fitted maximal effect
[18] = biological target: Rap guanine nucleotide exchange factor 3 (Homo sapiens) (UniProt O95398); assay: Confirmatory qHTS for agonist of cAMP-regulated guanine nucleotide exchange factor 3 (EPAC1) (AID 1645881); details: EPAC1 Rap1B BODIPY-GDP exchange fluorescence, 100% = cAMP control response; series mostly up to 154 µM;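 further: EPAC1 catalysed release of BODIPY-GDP from Rap1B seen as fluorescence loss; nearly all actives have a fitted effect of over 75% in size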
[19] = biological target: Rap guanine nucleotide exchange factor 4 (Homo sapiens) (UniProt Q8WZA2); assay: Confirmatory qHTS for agonist of cAMP-regulated guanine nucleotide exchange factor 4 (EPAC2) (AID 1645884); details: EPAC2 GEF activity, Rap1B-BODIPY-GDP fluorescence, percent relative to cAMP agonist control; series mostly up to 154 µM;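 further: nucleotide exchange releases bodipy-GDP from Rap1 and this lowers its fluorescence; on the % scale 0 is the no-effect control and ±100 the full control effect; nearly all actives have a fitted effect of over 65% in size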
[20] = measured here: cell count channel max response
[21] = measured here: lipid channel max response

Rap guanine nucleotide exchange factor 4 (Homo sapiens), sequence (Q8WZA2 whole entry, looked up): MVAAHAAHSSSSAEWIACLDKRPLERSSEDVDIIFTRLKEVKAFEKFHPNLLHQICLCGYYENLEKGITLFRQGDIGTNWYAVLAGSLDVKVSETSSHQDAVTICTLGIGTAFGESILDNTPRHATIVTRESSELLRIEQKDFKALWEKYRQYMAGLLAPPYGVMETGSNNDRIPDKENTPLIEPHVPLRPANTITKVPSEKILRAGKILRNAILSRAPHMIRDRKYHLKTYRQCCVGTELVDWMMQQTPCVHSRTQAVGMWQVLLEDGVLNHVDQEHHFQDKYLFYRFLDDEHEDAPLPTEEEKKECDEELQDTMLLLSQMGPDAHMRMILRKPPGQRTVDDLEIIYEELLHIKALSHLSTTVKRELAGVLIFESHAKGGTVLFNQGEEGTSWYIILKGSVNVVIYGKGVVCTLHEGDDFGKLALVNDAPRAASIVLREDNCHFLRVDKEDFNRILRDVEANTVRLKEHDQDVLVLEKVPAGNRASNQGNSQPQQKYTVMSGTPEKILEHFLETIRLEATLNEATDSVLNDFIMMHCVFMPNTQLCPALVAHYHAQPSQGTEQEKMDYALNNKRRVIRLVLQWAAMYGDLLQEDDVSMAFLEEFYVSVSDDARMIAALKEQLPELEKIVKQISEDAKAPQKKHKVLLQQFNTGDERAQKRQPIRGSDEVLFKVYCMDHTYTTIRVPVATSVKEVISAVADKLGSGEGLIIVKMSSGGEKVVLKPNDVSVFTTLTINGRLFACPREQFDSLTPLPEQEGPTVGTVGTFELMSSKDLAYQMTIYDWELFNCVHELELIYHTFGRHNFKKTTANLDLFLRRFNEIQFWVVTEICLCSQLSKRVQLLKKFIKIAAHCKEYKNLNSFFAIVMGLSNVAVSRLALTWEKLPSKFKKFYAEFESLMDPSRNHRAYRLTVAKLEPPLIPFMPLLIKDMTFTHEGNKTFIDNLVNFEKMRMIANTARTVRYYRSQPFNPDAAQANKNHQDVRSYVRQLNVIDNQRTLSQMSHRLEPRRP
Cytochrome P450 3A4 (Homo sapiens), sequence (P08684 whole entry, looked up): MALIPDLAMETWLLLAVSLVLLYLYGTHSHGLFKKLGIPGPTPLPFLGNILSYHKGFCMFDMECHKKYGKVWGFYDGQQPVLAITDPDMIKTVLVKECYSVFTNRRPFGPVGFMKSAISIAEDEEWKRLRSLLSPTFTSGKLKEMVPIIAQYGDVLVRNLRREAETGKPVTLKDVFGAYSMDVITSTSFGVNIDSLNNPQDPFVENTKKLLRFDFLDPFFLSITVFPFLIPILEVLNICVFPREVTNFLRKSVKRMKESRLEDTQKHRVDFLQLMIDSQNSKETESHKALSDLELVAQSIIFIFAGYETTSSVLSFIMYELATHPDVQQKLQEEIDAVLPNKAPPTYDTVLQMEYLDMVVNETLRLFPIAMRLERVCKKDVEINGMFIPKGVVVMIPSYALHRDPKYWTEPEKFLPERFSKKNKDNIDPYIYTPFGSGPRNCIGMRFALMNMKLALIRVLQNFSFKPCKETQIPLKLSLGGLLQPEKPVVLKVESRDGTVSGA
Rap guanine nucleotide exchange factor 3 (Homo sapiens), sequence (O95398 whole entry, looked up): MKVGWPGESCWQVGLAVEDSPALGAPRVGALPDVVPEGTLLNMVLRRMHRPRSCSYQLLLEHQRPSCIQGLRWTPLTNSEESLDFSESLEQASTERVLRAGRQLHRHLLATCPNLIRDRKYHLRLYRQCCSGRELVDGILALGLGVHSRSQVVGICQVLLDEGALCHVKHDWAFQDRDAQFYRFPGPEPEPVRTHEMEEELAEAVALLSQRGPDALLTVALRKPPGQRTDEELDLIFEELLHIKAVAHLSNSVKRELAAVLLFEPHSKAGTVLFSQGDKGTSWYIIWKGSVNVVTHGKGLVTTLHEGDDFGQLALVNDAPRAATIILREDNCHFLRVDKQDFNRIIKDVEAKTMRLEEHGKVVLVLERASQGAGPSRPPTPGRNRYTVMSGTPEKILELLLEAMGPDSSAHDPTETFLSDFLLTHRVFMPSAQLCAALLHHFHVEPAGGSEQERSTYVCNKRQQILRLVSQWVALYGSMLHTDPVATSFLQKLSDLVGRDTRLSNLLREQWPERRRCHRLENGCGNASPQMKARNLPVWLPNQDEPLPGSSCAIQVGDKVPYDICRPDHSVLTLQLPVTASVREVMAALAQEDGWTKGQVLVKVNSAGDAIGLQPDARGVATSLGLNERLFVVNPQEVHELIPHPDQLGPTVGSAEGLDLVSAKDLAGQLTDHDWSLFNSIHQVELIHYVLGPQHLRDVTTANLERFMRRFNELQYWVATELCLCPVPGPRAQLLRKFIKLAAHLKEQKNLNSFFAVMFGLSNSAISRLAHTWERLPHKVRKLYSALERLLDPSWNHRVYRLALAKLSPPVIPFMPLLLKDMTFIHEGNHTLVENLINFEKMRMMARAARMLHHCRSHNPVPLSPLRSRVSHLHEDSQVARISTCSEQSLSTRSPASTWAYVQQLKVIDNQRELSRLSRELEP
Lysosomal acid glucosylceramidase (Homo sapiens), sequence (P04062 whole entry, looked up): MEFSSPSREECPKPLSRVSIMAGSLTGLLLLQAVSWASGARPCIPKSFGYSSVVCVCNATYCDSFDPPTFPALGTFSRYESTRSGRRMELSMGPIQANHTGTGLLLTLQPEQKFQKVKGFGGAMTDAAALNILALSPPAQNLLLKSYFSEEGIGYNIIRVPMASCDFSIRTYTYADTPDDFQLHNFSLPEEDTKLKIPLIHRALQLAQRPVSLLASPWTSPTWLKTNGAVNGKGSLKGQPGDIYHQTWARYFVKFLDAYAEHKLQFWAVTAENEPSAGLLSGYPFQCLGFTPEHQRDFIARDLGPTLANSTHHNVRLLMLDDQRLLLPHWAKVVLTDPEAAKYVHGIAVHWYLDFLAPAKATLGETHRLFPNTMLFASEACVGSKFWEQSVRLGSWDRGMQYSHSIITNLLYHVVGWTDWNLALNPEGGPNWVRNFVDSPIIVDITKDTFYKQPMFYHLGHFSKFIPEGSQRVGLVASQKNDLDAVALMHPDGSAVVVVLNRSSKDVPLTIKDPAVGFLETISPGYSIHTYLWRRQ
Ubiquitin carboxyl-terminal hydrolase 1 (Homo sapiens), sequence (O94782 whole entry, looked up): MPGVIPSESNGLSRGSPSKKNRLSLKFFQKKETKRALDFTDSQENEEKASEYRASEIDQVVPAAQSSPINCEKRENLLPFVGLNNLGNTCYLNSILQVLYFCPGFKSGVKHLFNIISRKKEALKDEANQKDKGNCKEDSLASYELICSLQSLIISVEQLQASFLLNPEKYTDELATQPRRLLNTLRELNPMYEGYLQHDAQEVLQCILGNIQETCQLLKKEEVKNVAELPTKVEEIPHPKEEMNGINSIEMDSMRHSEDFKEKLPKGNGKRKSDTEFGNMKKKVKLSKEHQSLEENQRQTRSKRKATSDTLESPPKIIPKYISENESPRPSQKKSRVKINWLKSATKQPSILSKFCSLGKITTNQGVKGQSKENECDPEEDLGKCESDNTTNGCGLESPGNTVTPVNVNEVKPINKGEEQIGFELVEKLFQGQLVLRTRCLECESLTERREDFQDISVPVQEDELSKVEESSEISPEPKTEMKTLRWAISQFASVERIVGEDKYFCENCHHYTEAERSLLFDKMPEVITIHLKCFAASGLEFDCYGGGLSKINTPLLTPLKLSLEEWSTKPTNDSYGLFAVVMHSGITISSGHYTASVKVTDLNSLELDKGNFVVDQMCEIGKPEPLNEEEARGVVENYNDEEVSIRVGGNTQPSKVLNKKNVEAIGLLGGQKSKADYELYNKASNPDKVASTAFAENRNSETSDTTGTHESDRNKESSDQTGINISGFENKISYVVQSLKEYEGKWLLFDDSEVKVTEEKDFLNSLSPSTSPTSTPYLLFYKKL
Glucocorticoid receptor (Homo sapiens), sequence (P04150 whole entry, looked up, the tested form may be a part): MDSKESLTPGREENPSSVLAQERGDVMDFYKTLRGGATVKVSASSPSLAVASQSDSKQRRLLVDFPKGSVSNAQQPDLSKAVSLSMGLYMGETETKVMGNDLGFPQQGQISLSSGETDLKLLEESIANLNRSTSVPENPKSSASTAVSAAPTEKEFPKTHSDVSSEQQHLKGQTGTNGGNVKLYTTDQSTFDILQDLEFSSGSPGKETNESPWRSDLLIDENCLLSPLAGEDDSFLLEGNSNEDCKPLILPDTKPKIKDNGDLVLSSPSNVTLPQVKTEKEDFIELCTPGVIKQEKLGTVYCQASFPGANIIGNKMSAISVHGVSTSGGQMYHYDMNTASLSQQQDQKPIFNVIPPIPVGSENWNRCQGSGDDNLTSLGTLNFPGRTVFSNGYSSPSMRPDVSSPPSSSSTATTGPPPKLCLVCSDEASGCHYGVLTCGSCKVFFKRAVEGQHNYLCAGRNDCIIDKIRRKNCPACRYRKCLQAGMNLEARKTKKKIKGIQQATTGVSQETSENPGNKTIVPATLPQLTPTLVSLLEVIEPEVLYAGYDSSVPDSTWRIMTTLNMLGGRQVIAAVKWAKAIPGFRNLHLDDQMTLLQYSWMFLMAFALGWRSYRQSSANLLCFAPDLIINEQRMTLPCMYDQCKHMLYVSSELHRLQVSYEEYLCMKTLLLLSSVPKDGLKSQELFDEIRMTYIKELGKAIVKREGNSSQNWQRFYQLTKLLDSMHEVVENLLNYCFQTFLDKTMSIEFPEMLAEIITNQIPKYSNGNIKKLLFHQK
Cytochrome P450 1A2 (Homo sapiens), sequence (P05177 whole entry, looked up): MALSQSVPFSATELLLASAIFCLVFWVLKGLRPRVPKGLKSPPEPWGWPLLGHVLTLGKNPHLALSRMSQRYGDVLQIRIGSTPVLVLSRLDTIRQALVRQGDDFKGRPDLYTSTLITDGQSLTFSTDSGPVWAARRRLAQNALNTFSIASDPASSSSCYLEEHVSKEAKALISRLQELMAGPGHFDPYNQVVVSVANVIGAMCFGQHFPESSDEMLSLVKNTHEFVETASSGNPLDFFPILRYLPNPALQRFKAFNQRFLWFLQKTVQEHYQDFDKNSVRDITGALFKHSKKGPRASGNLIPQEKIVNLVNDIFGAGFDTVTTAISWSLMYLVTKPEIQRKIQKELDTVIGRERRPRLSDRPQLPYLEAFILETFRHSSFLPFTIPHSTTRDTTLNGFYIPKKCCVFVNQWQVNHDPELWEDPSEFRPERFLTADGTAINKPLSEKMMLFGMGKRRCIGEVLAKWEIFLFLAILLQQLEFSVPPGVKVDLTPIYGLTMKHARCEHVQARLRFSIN

COc1ncc2ncc(=O)n(C[C@H]3CCCO3)c2n1
6.83%: max response [10, 21]
3.18%: max response [10, 20]
active: Potency [3] 15.8 µM
inactive: Potency [1] > 11.4 µM | activity change, negative = inhibition [2] -16.2% | activity change, negative = inhibition [4] 4.03% | activity, negative = inhibition [5] -8.8% | Potency [6] > 9.22 µM | Potency [7] > 46 µM | outcome [8] | Potency [9] | activity change, negative = inhibition [10] 4.31% | Potency [11] | Potency [12] | Potency [13] | Potency [14] | Potency [15]

COCCn1c(=O)c(-c2cccs2)nc2cnc(N(C)C)nc21
active: Potency [3] 2 µM
inactive: Potency [1] > 11.4 µM | activity change, negative = inhibition [2] -5.67% | activity change, negative = inhibition [4] 10.2% | activity, negative = inhibition [5] -4.44% | Potency [6] > 9.22 µM | Potency [7] > 46 µM | outcome [8] | Potency [9] | Potency [16] | activity change, negative = inhibition [10] 3.99% | Potency [11] | Potency [12] | Potency [13] | Potency [15] | Potency [17]
26.2%: max response [10, 20]
28.7%: max response [10, 21]

COc1ccccc1-c1cc(NCc2cccc(C)c2)ncn1
inactive: Potency [1] > 11.4 µM | activity change, negative = inhibition [2] -9.64% | activity change, negative = inhibition [4] 1.95% | activity, negative = inhibition [5] -2.82% | Potency [6] > 46 µM | Potency [7] > 46 µM | outcome [8] | Potency [16] | activity change, negative = inhibition [10] -23.2% | Potency [15] | Potency [17]
active: Potency [3] 1.58 µM | Potency [12] 35.5 µM
-16.7%: max response [10, 21]
4.86%: max response [10, 20]

COCC(=O)N1CCC2(CC1)CCN(C(=O)Nc1cccc(C#N)c1)CC2
4.68%: max response [10, 20]
4.41%: max response [10, 21]
inactive: Potency [1] > 11.4 µM | activity change, negative = inhibition [2] -4.8% | Potency [3] | activity change, negative = inhibition [4] -11.9% | activity, negative = inhibition [5] -4.23% | Potency [7] > 46 µM | outcome [8] | Potency [9] | activity change, negative = inhibition [10] 1.13% | Potency [15] | outcome [18] | outcome [19] | Potency [17]

CN(C)c1ncc2nc(-c3ccc(F)cc3)c(=O)n(Cc3cccs3)c2n1
inactive: Potency [1] > 11.4 µM | activity change, negative = inhibition [2] 14.3% | activity change, negative = inhibition [4] 5.02% | activity, negative = inhibition [5] -1.13% | Potency [6] > 9.22 µM | Potency [7] > 46 µM | activity change, negative = inhibition [10] 2.1% | Potency [11] | Potency [12] | Potency [13] | Potency [14] | Potency [15]
26.1%: max response [10, 20]
active: Potency [3] 1 µM
28%: max response [10, 21]

COc1cccc(Nc2ncc3nc(-c4ccc(F)cc4)c(=O)n(C)c3n2)c1
25.1%: max response [10, 21]
active: Potency [3] 3.16 µM
19%: max response [10, 20]
inactive: Potency [1] > 11.4 µM | activity change, negative = inhibition [2] -6.29% | activity change, negative = inhibition [4] -16.4% | activity, negative = inhibition [5] -6.63% | Potency [6] > 9.22 µM | Potency [7] > 46 µM | outcome [8] | Potency [9] | activity change, negative = inhibition [10] 5.16% | Potency [11] | Potency [12] | Potency [13] | Potency [14] | Potency [15]

COc1ccc(C(=O)N2CCC3(CC2)CN(c2ccncc2)C3)cc1
inactive: Potency [1] > 11.4 µM | activity change, negative = inhibition [2] 4.67% | Potency [3] | activity change, negative = inhibition [4] -16% | activity, negative = inhibition [5] 5.81% | Potency [7] > 46 µM | Potency [9] | Potency [16] | activity change, negative = inhibition [10] -1.18% | Potency [15] | outcome [18] | outcome [19] | Potency [17]
-4.19%: max response [10, 21]
-4.69%: max response [10, 20]

COc1ccccc1CNc1nc(-c2c(C)noc2C)nc2ccccc12
19.1%: max response [10, 21]
active: Potency [3] 0.631 µM | Potency [14] 28.2 µM | Potency [17] 39.3 µM
inactive: activity change, negative = inhibition [2] 2.62% | activity, negative = inhibition [5] -26.3% | Potency [6] > 46 µM | Potency [7] > 46 µM | outcome [8] | Potency [16] | activity change, negative = inhibition [10] 7.14% | Potency [11] | Potency [12] | Potency [13] | Potency [15] | outcome [18] | outcome [19]
14%: max response [10, 20]

O=C(c1cccc(F)c1)N1CCC2(CC1)CN(c1cccc(-c3ccccc3)c1)C2
-20.8%: max response [10, 21]
-4.49%: max response [10, 20]
active: Potency [3] 12.6 µM | Potency [16] 3.16 µM
inactive: Potency [1] > 11.4 µM | activity change, negative = inhibition [2] -6.1% | activity, negative = inhibition [5] -13.4% | Potency [7] > 46 µM | Potency [9] | activity change, negative = inhibition [10] -19.2% | Potency [15] | outcome [18] | outcome [19] | Potency [17]
